Screening results from PubChem BioAssay.
GC-B act: GC-B (human) receptor activation. AID 1920062. P20594. activation, % at 10 µM. HEK293-GC-B cells, CNP EC30, cGMP TR-FRET; 0% at EC30 CNP, 100% saturating CNP. 370,000 compounds, 0.11% hits;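 active = activation at 10 µM reaching about 35% in either raw or pattern-adjusted values, limit read from the data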
Granule exo inh: blocks lytic granule exocytosis. TALL-104 LAMP-1 surface exposure, flow cytometry; cells stimulated with thapsigargin and PMA. inhibition, % at 10 µM. 360,000 compounds, 0.66% hits. AID 651702;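 active = inhibition above about 55%, limit read from the data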
GC-A act: GC-A (human) enzyme activation | P16066 | activation, % at 10 µM | HEK293 GC-A cells, cGMP TR-FRET, EC30 ANP; 0% at EC30 ANP, 100% saturating ANP | AID 1671463 | 370,000 compounds, 0.14% hits; in the data active = activation above about 40%
Target sequence (P16066 whole entry, looked up): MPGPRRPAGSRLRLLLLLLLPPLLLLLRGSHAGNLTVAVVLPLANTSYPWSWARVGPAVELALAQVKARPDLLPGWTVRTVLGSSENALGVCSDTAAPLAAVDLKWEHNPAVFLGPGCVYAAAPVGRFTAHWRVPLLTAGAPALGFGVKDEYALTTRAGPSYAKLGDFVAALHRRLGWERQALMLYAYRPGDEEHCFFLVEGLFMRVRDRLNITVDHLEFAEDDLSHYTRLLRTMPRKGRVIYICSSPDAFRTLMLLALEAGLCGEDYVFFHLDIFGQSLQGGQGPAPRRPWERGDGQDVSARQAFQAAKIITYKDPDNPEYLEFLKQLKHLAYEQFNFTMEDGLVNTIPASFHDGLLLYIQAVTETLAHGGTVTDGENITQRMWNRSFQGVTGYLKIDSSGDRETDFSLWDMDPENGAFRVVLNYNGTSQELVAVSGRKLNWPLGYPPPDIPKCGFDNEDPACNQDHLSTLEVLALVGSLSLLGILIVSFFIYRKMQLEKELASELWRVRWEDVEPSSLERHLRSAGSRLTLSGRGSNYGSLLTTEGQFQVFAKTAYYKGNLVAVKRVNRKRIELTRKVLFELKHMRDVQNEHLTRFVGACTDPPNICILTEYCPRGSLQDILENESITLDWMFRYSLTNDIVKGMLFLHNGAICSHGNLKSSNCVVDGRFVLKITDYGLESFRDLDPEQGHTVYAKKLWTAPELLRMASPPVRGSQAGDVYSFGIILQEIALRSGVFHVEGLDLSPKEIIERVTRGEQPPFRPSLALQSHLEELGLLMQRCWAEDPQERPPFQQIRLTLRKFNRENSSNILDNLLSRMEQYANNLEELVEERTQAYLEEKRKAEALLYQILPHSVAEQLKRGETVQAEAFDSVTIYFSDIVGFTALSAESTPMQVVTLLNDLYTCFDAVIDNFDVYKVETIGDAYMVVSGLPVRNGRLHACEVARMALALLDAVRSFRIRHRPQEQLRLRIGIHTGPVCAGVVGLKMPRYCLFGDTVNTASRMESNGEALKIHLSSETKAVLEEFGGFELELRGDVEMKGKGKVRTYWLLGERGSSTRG
Myeloid diff 2: promotes myeloid progenitor differentiation; ER-HoxA9 myeloid progenitors, lysozyme-GFP differentiation, flow cytometry; calls only at 10 µM; 360,000 compounds, 1% hits;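 active = normalized GFP-positive differentiation at or above the plate's own cutoff, the solvent-only control mean plus 3 SD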;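 note: cells exposed to compound for four days before flow analysis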
Myeloid diff CP1: compounds promoting myeloid differentiation. 2,300 compounds, 2% hits. ER-HoxA9 myeloid progenitors, GFP/Mac1 double-positive flow. calls only. shares compounds with Myeloid diff 2. AID 651706;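 active = share of green or green-and-red cells above 9 and 9% in run 1 or 4 and 3% in run 2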
GFP autofluor: counter-screen for myeloid differentiation promoters: compound fluorescence; shares compounds with Myeloid diff 2; ER-HoxA9 myeloid progenitors, no estrogen, GFP autofluorescence flow cytometry; vehicle wells 0%, positive control 100%; fluorescence response, % (no concentration beside the values); 2,300 compounds, 7.4% hits;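 active = over 5% cells positive for green fluorescent reporter, or over 2% positive for both it and APC stain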;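 note: range taken on the double positive population between DMSO and positive control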
* = called active by the depositor; i = inactive; ? = inconclusive; nt = no result given; + = active, no number. An excerpt weighted towards active compounds, which were near 1.8% of everything screened.

SMILES | GC-B act | Granule exo inh | GC-A act | Myeloid diff 2 | Myeloid diff CP1 | GFP autofluor
O=[N+]([O-])c1cccc(/C=C/c2nc(C=Nc3ccc4ccccc4c3)c(O)o2)c1 | 5.4 | -2.6 | 0.6 | + | i | 5.7*
CC1CCCN(S(=O)(=O)c2ccc(NC(=O)CNC3CCCC3)cc2)C1 (stereo not given) | 4.0 | -12.5 | -3.4 | nt | nt | nt
O=C(NNS(=O)(=O)c1ccccc1[N+](=O)[O-])c1cc2ccccc2cc1O | -0.8 | -4.9 | 8.1 | i | nt | nt
O=C(NCCN1CCOCC1)c1ccccc1Cl | -0.9 | 12.1 | 1.9 | i | nt | nt
Cc1cccc(CN2CCN(C3CN(Cc4cn(Cc5ccc(F)cc5)nn4)S(=O)(=O)C3)CC2)c1 (stereo not given) | 3.1 | 0.2 | -2.6 | i | nt | nt
O=c1c2cc(F)ccc2sn1-c1ccccc1 | 13.6 | -9.7 | 8.5 | i | nt | nt
COc1ccc(-c2n[nH]c(C)c2-c2cscn2)c(O)c1 | 1.1 | 0.6 | -1.2 | i | nt | nt
Cn1c2ccccc2c(=O)c2ccc(NCc3ccc4c(c3)OCO4)cc21 | 2.1 | -1.2 | 7.0 | + | i | 2.5
COc1ccc(CCN(C)c2ccc(S(=O)(=O)N3CCCC3)cc2[N+](=O)[O-])cc1OC | 0.7 | 6.4 | 0.6 | i | nt | nt
COc1ccc(-n2c(SCC(=O)Nc3ccc(S(=O)(=O)Nc4cc(C)nc(C)n4)cc3)nnc2-c2ccco2)cc1 | 2.0 | nt | 5.8 | nt | nt | nt
C/C=C/C=C/C(=O)Nc1nccs1 | 4.9 | 3.8 | -0.1 | i | nt | nt
COCO[C@@H]1CC(CO)=C[C@H]2OCO[C@H]21 | -1.8 | nt | -1.4 | nt | nt | nt
CC(C)C(=O)Nc1cccc(S(=O)(=O)c2cccc(NC(=O)C(C)C)c2)c1 | 9.0 | -0.1 | -1.9 | i | i | 0.0
CC1(c2nnnn2-c2ccc3c(c2)OCCO3)CCC(=O)N1CCOc1ccccc1 (stereo not given) | -1.0 | -9.7 | -2.0 | i | nt | nt
COc1ccc(C(=O)C(=O)N2CCN(C(=O)OCc3ccccc3)CC2)cc1 | -0.1 | -0.3 | -2.1 | i | nt | nt
N#C/C(=C/c1ccc(N2CCCCC2)o1)c1cccc(F)c1 | 6.7 | 25.0 | 9.3 | nt | nt | nt
C/C(=N\Nc1ccc([N+](=O)[O-])cc1)c1ccc(O)cc1 | -8.2 | 0.5 | -13.9 | i | nt | nt
COc1ccccc1CCNC(=O)c1ccoc1C | 6.3 | -4.3 | 3.2 | + | i | 0.4
CCC(C)Sc1ccc(-c2nc3cc(C)ccn3c2NC2CCCCC2)cc1 (stereo not given) | -13.7 | -3.0 | 3.6 | + | + | 3.8
COc1ccc(CNC(=O)Cn2c(=O)oc3ccccc32)cc1OC | -2.5 | 0.8 | -2.1 | i | i | 0.8
COCCCNc1nc2cc(OC)c(OC)cc2c2nc(-c3ccccc3)nn12 | 17.9 | -3.9 | 23.1 | + | i | 0.5
O=C(CSc1nc(=O)n(CCCN2CCOCC2)c2c1CCCC2)Nc1ccc(F)cc1F | 0.9 | 5.7 | -2.5 | + | i | 0.0
S=c1[nH]nc(-c2cc(-c3ccccc3)n[nH]2)n1/N=C/c1cccc2ccccc12 | -18.1 | nt | 3.2 | nt | nt | nt
COc1ccc(/C=C/S(=O)(=O)NCCc2ccccc2)c(CNC(=O)OC(C)(C)C)c1 | -2.2 | nt | -5.7 | nt | nt | nt
CCN(CC)CCCNc1nc2ccccc2c2[nH]c3ccc(OC)cc3c12 | 0.4 | 25.9 | 8.7 | ? | nt | nt
SMILES | GC-B act | Granule exo inh | GC-A act | Myeloid diff 2 | Myeloid diff CP1 | GFP autofluor
CC1Cc2ccccc2N1C(=O)c1ccnc(C(C)(C)C)c1 (stereo not given) | -6.6 | -4.4 | 1.6 | + | i | 0.3
CCCCCCCC[n+]1cccc2c3ccccc3ccc21 | 1.6 | 28.3 | 12.6 | ? | nt | nt
N#Cc1cccc(NC(=O)c2cc(C3CCCCN3S(=O)(=O)c3cccc4cccnc34)on2)c1 (stereo not given) | 0.2 | -8.2 | -2.0 | i | nt | nt
c1coc(C2Nc3ccccc3-c3nc4ccccc4n32)c1 (stereo not given) | -9.7 | 6.9 | -18.9 | i | i | 0.8
Cc1cc(=O)n2c3ccccc3n(CC(O)CN3CCOCC3)c2c1C#N (stereo not given) | -1.1 | 0.0 | -4.7 | i | nt | nt
CC(C)=CCN1CCN(Cc2ccc(N3CCNC3=O)cc2)CC1CCO (stereo not given) | 6.0 | 2.7 | 0.7 | i | nt | nt
C#CCNC(=O)C[C@H]1C[C@@]2(C(=O)OC)C(=C[C@H](COCc3ccccc3)O[C@@H]2C)N(Cc2ccccc2)C1=O | -8.6 | nt | 2.2 | nt | nt | nt
